Source: PubChem BioAssay AID686979 (National Center for Advancing Translational Sciences (NCATS), 2013)
The campaign covered roughly 420,000 compounds. About 50,000 (12%) were called active. Roughly 26% stayed inconclusive and do not appear here. Calls come from the whole dose curve; as a rule, active = well fitted inhibition curve with a large enough effect; inconclusive = small, poorly fitted or top-dose-only effect; inactive = flat fitted curve, though single readings scatter. What follows is part of a selection rich in actives, with near analogues and random picks from the rest. A call without a number means that no potency is given here.

Assay: qHTS for Inhibitors of human tyrosyl-DNA phosphodiesterase 1 (TDP1): qHTS in cells in presence of CPT; note: nearly all actives have a fitted effect of over 55% in size
Details: chicken DT40 Tdp1-/-;hTDP1 cells + 20 nM CPT, ATP luminescence, 48 h; series mostly up to 46.2 µM
Summary of the method: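 Chicken DT40 Tdp1-/- cells stably complemented with human TDP1 were seeded at 400 cells/well in medium containing 20 nM camptothecin, exposed to pin-transferred compounds, and grown at 37 °C for at least 48 hr. Viability was read as ATP luminescence.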
Potency is the fitted concentration of half-maximal effect.

| Compound | Potency |
| --- | --- |
| COc1ccccc1-n1c(SCC(=O)Nc2ccc(Cl)cc2)nc(O)c(Cc2ccccc2)c1=O | inactive |
| CC(NC(=S)Nc1ccccc1)C(c1cccs1)N1CCOCC1 (stereo unspecified) | inactive |
| Oc1ccc(Br)cc1/C=N/Nc1ccccn1 | 1.64 µM (active) |
| CCn1c(O)c2ccc(C(=O)N=NC(=O)c3cccnc3)cc2c1O | inactive |
| CC(C)CC(N=C1NC(C)(C)Cc2ccccc21)C(=O)O (stereo unspecified) | inactive |
| Cc1ccc(SCc2c(C(=O)N/N=C/C3CC=CCC3)nnn2-c2nonc2N)cc1 (stereo unspecified) | inactive |
| CC(=O)Nc1ccc(S(=O)(=O)NCC2CCC(C(=O)NCCc3ccccc3)CC2)cc1 (stereo unspecified) | inactive |
| O=C(NC1CCN(S(=O)(=O)c2ccc(F)cc2)CC1)c1ccccc1 | inactive |
| CC(=O)c1nc2ccccc2n1Cc1ccccc1 | inactive |
| COc1ccc(S(=O)(=O)NC(C)C)cc1C(=O)NC1CCCCC1 | inactive |
| COc1ccc(Cl)cc1-n1c(CCC(=O)O)ccc1-c1ccc(C)cc1 | inactive |
| Cc1ccc(CN2CCN(Cc3ccc4ncccc4c3)CC2CCO)cc1 (stereo unspecified) | inactive |
| CCC(=O)N1CCc2cc(S(=O)(=O)CCC(=O)N3CCN(c4ccccc4F)CC3)ccc21 | inactive |
| COc1cc(/C=C2\SC(=O)NC2=O)ccc1OCc1ccc(Cl)nc1 | inactive |
| Cc1ccc2nc(C)cc(N/N=C/c3ccc(F)cc3)c2c1 | inactive |
| CCN(CC)CCCNC(=O)Cn1cnc2sc(C)c(S(=O)(=O)N3CCN(c4ncccn4)CC3)c2c1=O | inactive |
| CCN1CCN(c2ccc(S(=O)(=O)N3CCCCC3)cc2NC(=O)c2cccc(NC(C)=O)c2)CC1 | inactive |
| Cc1cc(C(=O)NNC(=S)NC(C)c2ccccc2)cs1 (stereo unspecified) | 23.1 µM (active) |
| COC(=O)/C=C\C(=O)Nc1cccc([N+](=O)[O-])c1 | 1.03 µM (active) |
| Cc1ccc(NC(=O)c2oc(=O)c3ccccc3c2-c2ccccc2)c(C)c1 | 23.1 µM (active) |
| N#Cc1c(N)nc2c(c1N)CC(C(F)(F)F)O2 (stereo unspecified) | inactive |
| Brc1cccc[n+]1Cc1cccc(C[n+]2ccccc2Br)c1 | 12.6 µM (active) |

| Compound | Potency |
| --- | --- |
| N#CCSc1nc2ccc(N3CCOCC3)cc2c(=O)n1CCc1ccccc1 | 23.1 µM (active) |
| CCCCOC(=O)Cn1c(=O)n(CC(=O)OCCCC)c2cc(C)ccc21 | inactive |
| COc1ccccc1CNc1cc(-c2ccccc2CN(C)C)ncn1 | inactive |
| NS(=O)(=O)c1ccc(NC2=CC(c3ccc(F)cc3)N(c3ccc(S(N)(=O)=O)cc3)C2=O)cc1 (stereo unspecified) | inactive |
| CC1(C)CCc2cc(S(=O)(=O)N3CCN(c4nc(-c5cccs5)nc5ccccc45)CC3)ccc2O1 | inactive |
| COCCNC(=O)C(c1ccc(C)o1)N(Cc1cccs1)C(=O)c1snc(C(N)=O)c1N (stereo unspecified) | inactive |
| CCOc1ccc(CN2CCN(Cc3ccc4cc(F)ccc4n3)CC2CCO)cc1 (stereo unspecified) | inactive |
| O=c1ccc2c(-c3ccccc3S(=O)(=O)O)c3ccc(O)c(O)c3oc-2c1O | 16.4 µM (active) |
| CC(C)Cc1ccc(C(C)C(=N)N)cc1 (stereo unspecified) | 7.31 µM (active) |
| Cc1cccc(OCC(=O)N(Cc2ccc(C(C)C)cc2)Cc2ccco2)c1C | 16.4 µM (active) |
| Cc1cc(NC(=O)CSc2nnnn2-c2ccc(F)cc2)no1 | inactive |
| Cc1cc(NC(=O)CC(C)C)cc(-c2nc3ncccc3o2)c1O | inactive |
| O=C(Nc1ncc([N+](=O)[O-])s1)C1COc2ccccc2O1 (stereo unspecified) | 14.6 µM (active) |
| S=c1[nH]nc(-c2ccco2)n1/N=C/c1ccccc1 | inactive |
| CCOCCCNC(=O)C(NC(=O)CNC(=O)c1ccccc1)c1ccc(C)cc1 (stereo unspecified) | inactive |
| C=CCNc1cnn(-c2ccc(C)cc2)c(=O)c1Cl | inactive |
| Cn1c(=O)c2c(nc(SCCNS(=O)(=O)c3ccccc3)n2C)n(C)c1=O | inactive |
| COc1ccc(NC(=O)N2CCCC(C(=O)Nc3ccccc3OC)C2)cc1 (stereo unspecified) | inactive |
| COc1ccc(S(=O)(=O)N2CCN(c3cnccn3)CC2)cc1 | inactive |
| Nc1ccc(S(=O)(=O)NC(=O)c2ccccc2)cc1 | inactive |
| CC1CCN(CCC(=O)Nc2ccccc2)CC1 | inactive |
| CCOc1cc(/C=N/NC(=O)c2c(C)nc3ccc(Cl)cn23)ccc1O | 13 µM (active) |

| Compound | Potency |
| --- | --- |
| Cc1cccc(NC(=O)Cc2ccc(Br)cc2)n1 | inactive |
| CCCOc1ccc(/C=N/NC(=O)C2CC2)c(OCCC)c1 | inactive |
| N#Cc1c(NC(=O)C2CCCO2)sc2c1CCCCC2 (stereo unspecified) | inactive |
| Cc1ccc(C(=O)NNC(=O)C(C)Oc2ccc3ccccc3c2)o1 (stereo unspecified) | inactive |
| Cc1ccc(NC(=O)Nc2sc3nc4n(c(=O)c3c2C)CCC(C)CC4)c(Cl)c1 (stereo unspecified) | 11.6 µM (active) |
| COCCNC(=O)C(c1ccc(C)cc1)N(C(=O)CCC(=O)Nc1ccccn1)c1cccc(C)c1 (stereo unspecified) | inactive |
| CC(=O)Nc1ccc(NC(=O)COc2ncnc3ccccc23)cc1 | inactive |
| CCOC(=O)C1CCN(S(=O)(=O)c2ccc3c(c2)N(C)C(=O)CC(=O)N3C)CC1 | inactive |
| Cn1c(=O)[nH]c2c(c(C(=O)O)nn2C)c1=O | inactive |
| CCCCCCCCC(=O)NCCOc1ccccc1 | inactive |
| O=c1onc(-c2c(F)cccc2F)n1-c1ccccc1Cl | inactive |
| CN(C)c1ccc(C(CC(=O)O)C(=O)O)cc1 (stereo unspecified) | inactive |
| O=C(COc1ccc(Cl)cc1)NCCC1=CCCCC1 | inactive |
| CCOc1ccc(-c2nnn(CC(=O)N3CCN(c4ccc(F)cc4)CC3)n2)cc1OCC | inactive |
| CS(=O)(=O)N1CCN(CC(=O)NC2CCCC2)CC1 | inactive |
| CCOC(=O)c1cnc(-c2ccccc2)nc1Oc1ccc(C)cc1 | inactive |
| CC1CCCCN1S(=O)(=O)CCNC(=O)c1ccccc1 (stereo unspecified) | inactive |
| S=c1[nH]nc2c3c4c(sc3ncn12)CCCC4 | inactive |
| CS(=O)(=O)N1CCN(C(=O)c2cc3ccccc3oc2=O)CC1 | inactive |
| O=C(NCc1ccccc1)C1CNCC(C(=O)NCc2ccccc2)C1 (stereo unspecified) | inactive |
| Nc1nc(SCC(=O)Nc2cc(C(F)(F)F)ccc2Cl)[nH]c(=O)c1NC(=O)c1ccco1 | inactive |
| O=C(c1c(F)cccc1Cl)N1CCN(c2ccccn2)CC1 | inactive |
